# Out of some 2,100 compounds screened, about 670 (32%) were called active. Inconclusive results (about 50%) are left out. The list shows a part of the results. Values without a mark were called inactive. The call rests on the fitted dose curve; in most records, active means well fitted inhibition curve with a large enough effect; inconclusive means small, poorly fitted or top-dose-only effect; inactive means no such curve, though single readings can be large or run the other way.
# Test: CMV-Luciferase Counterscreen for Inhibitors of ATXN expression; further: nearly all actives have a fitted effect of over 55% in size
# Settings: HEK-293 CMV-luciferase reporter, luminescence, 24 h; series mostly up to 57.5 µM; activity change, negative = inhibition: at the top concentration
# On the % scale 0 is the no-effect control and ±100 the full control effect; potency means the concentration at half of the fitted maximal effect.
SMILES,"activity change, negative = inhibition",Potency
O=C(Nc1ccc(Cl)c([N+](=O)[O-])c1)c1ccc(NCCCN2CCOCC2)c([N+](=O)[O-])c1,1.7%,
O=C(c1ccc(F)cc1F)C1CCN(c2ccc([N+](=O)[O-])cn2)CC1,,4.47 µM (active)
CC1(C)Cc2ccccc2C2=NNC(=O)C2=N1,,25.1 µM (active)
CCc1ccc(-c2cc(C(F)(F)F)n3nc(C(=O)Nc4cnn(Cc5ccc(C)cc5)c4)cc3n2)s1,-12.2%,
CCC(=O)OCCNc1cc(Sc2nc3ccccc3[nH]2)c2nonc2c1[N+](=O)[O-],-17% [at 11.4 µM],
Cc1ccc(C)n1-c1ccc(C(=O)N2CCC(C(N)=O)CC2)cc1,4.95% [at 11.4 µM],
Cc1cccc(NC(c2ccc(C)s2)c2ccc3ccc(C)nc3c2O)n1 (stereo not drawn),21.1%,
O=C(N/N=C/c1ccccc1O)C1CC(=O)N(c2ccc(Cl)cc2)C1 (stereo not drawn),,0.631 µM (active)
O=C(Nc1ccc(Oc2ccc(NC(=O)Nc3ccc([N+](=O)[O-])cc3)cc2)cc1)Nc1ccc([N+](=O)[O-])cc1,,2.82 µM (active)
COc1cccc2c1C(=N)c1c(O)c3c(c(O)c1C2=O)CC(O)(C(C)=O)CC3OC1CC(N)C(O)C(C)O1 (stereo not drawn),,0.282 µM (active)
CN(C)CCNC(=O)c1ccc(Cl)c2cc3ccccc3nc12,,10 µM (active)
Cc1cccc(NC(=O)c2ccc(S(=O)(=O)N(C)c3ccccc3)cc2)n1,,14.1 µM (active)
CCCC(=O)NC(c1ccc(C)cc1)c1ccc2cccnc2c1O (stereo not drawn),,2 µM (active)
Cc1ccc(/C=C2/SC(=S)N(CCCC(=O)Nc3cc([N+](=O)[O-])ccc3O)C2=O)cc1,,28.2 µM (active)
CC(=O)Nc1ccc(C(=O)N/N=C/c2cc(Br)cc(Br)c2O)cc1,,11.2 µM (active)
Cc1nn(C)c(C)c1NC(=O)CSc1nc(Cc2ccccc2)nc2c1cnn2-c1ccccc1,-7.1% [at 11.4 µM],
O=C(CSc1ccc2c(c1)OCCO2)Nc1ccc(Cl)cn1,294%,
Cc1cccc2sc(N(CCCN(C)C)C(=O)c3ccco3)nc12,6.04%,
CCN1CCN(C2=C(NS(=O)(=O)c3ccc(C)cc3)C(=O)c3ccccc3C2=O)CC1,,3.55 µM (active)
Cc1nnc(SCC(N)=O)n1CC1CCCO1 (stereo not drawn),-6.37%,
O=C(N/N=C/c1ccc(O)cc1O)/C(=C/c1ccccc1)CCO,,1.78 µM (active)

SMILES,"activity change, negative = inhibition",Potency
Cc1ccc(C2CC(=O)Nc3c2ccc2ccccc32)cc1[N+](=O)[O-] (stereo not drawn),,17.8 µM (active)
Cc1ccc2nc(N(CCCN(C)C)C(=O)c3ccc(S(=O)(=O)N4CCCCCC4)cc3)sc2c1,-18.5% [at 11.4 µM],
O=C(N/N=C/c1c(O)n(Cc2ccccc2)c(=O)c2ccccc12)c1cccnc1,,12.6 µM (active)
O=C(N/N=C/c1cc(Br)ccc1O)c1ccncc1,,1 µM (active)
c1nc(CCO[C@H]2CCCCO2)cc2cc3c(cc12)OCO3,,3.16 µM (active)
CN1CCN(c2cc(-c3cc(O)c4ncccc4c3)ccn2)CC1,,14.1 µM (active)
O=C(c1ccco1)N1CCCC(c2nc(-c3ccc(S(=O)(=O)NCc4ccccc4)cc3)no2)C1 (stereo not drawn),,11.2 µM (active)
CC1CCN(Cc2c(C(=O)N/N=C/c3cc(Br)ccc3O)nnn2-c2nonc2N)CC1,,0.447 µM (active)
O=C(N/N=C/c1ccc(O)cc1O)c1ccc(CN2C(=O)c3cccc4cccc2c34)cc1,,1.78 µM (active)
O=C(N/N=C/c1cc(Br)ccc1OC(=O)c1ccc(Br)cc1)c1ccncc1,,3.98 µM (active)
Cc1cc(=O)oc2c1c(C)nn2-c1cccc(Cl)c1,-12.8% [at 11.4 µM],
CCCCOc1ccc(NC2=NC3(CCCC3)N=C(N)N2)cc1,-4.4%,
O=C(CCCN1C(=O)/C(=C/c2ccccc2Cl)SC1=S)NNC(=O)c1ccc(Cl)cc1,,3.98 µM (active)
C[C@H]1O[C@@H](O[C@H]2[C@@H](O)C[C@H](O[C@H]3[C@@H](O)C[C@H](O[C@H]4CC[C@@]5(C)[C@H](CC[C@@H]6[C@@H]5C[C@@H](O)[C@]5(C)[C@@H](C7=CC(=O)OC7)CC[C@]65O)C4)O[C@@H]3C)O[C@@H]2C)C[C@H](O)[C@@H]1O,-12%,
O=c1c2ccc(Cl)cc2nc(-c2ccc([N+](=O)[O-])cc2)n1O,,7.94 µM (active)
Cc1ccc(-c2noc(CCCC(=O)NC3CCCC3)n2)cc1,,7.08 µM (active)
O=C(/C=C/c1ccccc1Cl)c1ccccc(=O)c1O,33.6%,
Cc1cc(C)c2nc(NNC(=O)c3cc(-c4cccs4)nc4ccccc34)sc2c1,,2.82 µM (active)
COc1cc(C(=O)OC(C)C(=O)N2CCc3ccccc3C2)ccc1OCC(=O)N1CCOCC1 (stereo not drawn),-9.5% [at 11.4 µM],
Oc1ccc(C[C@@H]2CNCCN2CCc2cc(C(F)(F)F)cc(C(F)(F)F)c2)cc1,-21.2% [at 11.4 µM],
COc1cc(-c2cc3nc(NCc4cccc(Cl)c4)ccn3n2)cc(OC)c1OC,,3.55 µM (active)

SMILES,"activity change, negative = inhibition",Potency
CC(=O)Nc1ccc(N(CC(O)Cn2c3ccccc3c3ccccc32)S(=O)(=O)c2ccc(C)cc2)cc1 (stereo not drawn),,20 µM (active)
CN(C)CCNC(=O)c1cccc2nc3cccc(F)c3nc12,,10 µM (active)
Cc1sc2cc3c(c(C(=O)c4ccccc4)[n+]2c1C)-c1cccc2cccc-3c12,,3.16 µM (active)
CCN(CC)CCNc1ccnc2cc(Cl)ccc12,-15.4% [at 11.4 µM],
N#Cc1cc2c(=O)n3ccccc3nc2n(-c2ccccc2Cl)c1=O,-3.29%,
O=c1nc(N/N=C/c2ccccn2)cn[nH]1,,14.1 µM (active)
CCOC(=O)Oc1c(OC)cc(C(=O)O[C@@H]2C[C@@H]3CN4CCc5c([nH]c6cc(OC)ccc56)[C@H]4C[C@@H]3[C@H](C(=O)OC)[C@H]2OC)cc1OC,,28.2 µM (active)
Cc1cccc(NC2=Nc3ccccc3N3C2=Nc2c(c(C)nn2-c2ccccc2)C3c2ccc(O)c(O)c2)c1 (stereo not drawn),-12.9% [at 11.4 µM],
COc1ccc(/C(N)=N/OC(=O)N2CCOCC2)cc1,20.7% [at 11.4 µM],
O=C(N/N=C/c1cc([N+](=O)[O-])ccc1O)c1cc(-c2ccccc2)nc2ccccc12,,1.78 µM (active)
OC[C@@H]1CN(Cc2ccc(-c3ccccc3)cc2)C[C@H](n2cnc3c(NC4CCC4)ncnc32)O1,,10 µM (active)
Cc1ccc(-n2ncc(C(=O)Nc3ccc(Cl)cc3)c2C2CCNCC2)cc1C,-12.6%,
O=C(COc1ccccc1)NCC(=O)N/N=C/c1ccc(O)cc1O,,14.1 µM (active)
COc1ccc(N2C3=C(CC4=C2CC(C)(C)CC4=O)C(=O)CC(C)(C)C3)cc1,-2.52% [at 11.4 µM],
Cc1cc[n+](C(C)C(=O)c2ccc(-c3ccccc3)cc2)cc1 (stereo not drawn),,10 µM (active)
CCN(CC)c1ccc(/C=N/NC(=O)c2cccc(S(=O)(=O)N3CCOCC3)c2)c(O)c1,,0.891 µM (active)
Cc1cc(C)c2c(N)c3cccc(C)c3nc2n1,,10 µM (active)
NC(N)=N/N=C/c1ccc2cccc(OCc3ccccc3)c2n1,,22.4 µM (active)
CCCC(=O)NC(c1ccc(OC)cc1)c1ccc2cccnc2c1O (stereo not drawn),,3.16 µM (active)
CCC1=C(OC(=O)N(CC)CC)N2C(=O)OC(=NCCc3c[nH]c4ccccc34)[C@]2(Cc2ccccc2)[C@H]2C1=CC[C@H]1C(=O)N(c3ccccc3)C(=O)[C@H]12,-21.2%,
Cn1c(SCC(=O)N/N=C/c2ccc([N+](=O)[O-])s2)nnc1-c1ccc(Cl)cc1,,15.8 µM (active)

SMILES,"activity change, negative = inhibition",Potency
Cc1cnc(NC(=O)CCCc2nc3ccccc3s2)s1,91.3%,
CCOc1ccc(/C=C/[N+](=O)[O-])c2ccccc12,,15.8 µM (active)
CCOc1ccc(-c2c[n+]3c(n2-c2ccccc2)CCCCC3)cc1,,6.31 µM (active)
Cc1cc(C)n(-c2nc(Nc3ccccc3C(F)(F)F)nc(-n3nc(C)cc3C)n2)n1,,1.78 µM (active)
CCC1=C(CC2NCCc3ccccc32)CC2c3cc(OC)c(OC)cc3CCN2C1 (stereo not drawn),,14.1 µM (active)
OC(c1ccccc1)(c1nc(-c2cc3ccccc3o2)cs1)C(F)(F)F (stereo not drawn),31.2%,
CNc1ccc(Br)cc(C(=O)/C=C/c2ccc3c(c2)OCO3)c1=O,-5.4% [at 11.4 µM],
Cn1nnnc1Sc1ncnc2scc(-c3cccs3)c12,,11.2 µM (active)
COc1ccc(Nc2oc(COc3ccccc3OC)nc2C#N)cc1,,3.55 µM (active)
O=C1C=C(Nc2ccccc2O)c2ccccc2C1=O,,10 µM (active)
Cc1ccnn1CC(=O)N/N=C/c1ccc([N+](=O)[O-])s1,,15.8 µM (active)
CNc1nc2c(N)ncnc2n1[C@H]1O[C@@H](CO)[C@H](O)[C@@H]1O,119% [at 11.4 µM],
CC(SC(C)C(=O)NN=Cc1cccc(Cl)c1)C(=O)NN=Cc1cccc(Cl)c1 (stereo not drawn),-24.3% [at 11.4 µM],
CC(NC1=CC(=O)c2cccnc2C1=O)C(O)c1ccccc1 (stereo not drawn),,15.8 µM (active)
CN(c1ccccc1)S(=O)(=O)c1ccc(C(=O)Nc2nnc(-c3ccc(F)cc3)o2)cc1,,10 µM (active)
CCN1CCN(C(c2ccc(C(F)(F)F)cc2)c2ccc3cccnc3c2O)CC1 (stereo not drawn),,14.1 µM (active)
COCCCn1c(N)c(-c2nc3ccccc3n2C)c2nc3ccccc3nc21,,17.8 µM (active)
CC(=O)c1ccc(N2CCc3ccccc3C2)c([N+](=O)[O-])c1,-14%,
CCCCCc1ccc(OCCCC[n+]2cccc(C)c2)c(CCCCC)c1,,4.47 µM (active)
CCNc1ccc(Br)cc(C(=O)/C=C/c2ccccc2Cl)c1=O,-8.42% [at 11.4 µM],

# — PubChem BioAssay AID1745847 (National Center for Advancing Translational Sciences (NCATS), 2022)
